Assay results reported in PubChem BioAssay (NCATS).
Records with an inconclusive call do not appear. The source made the active and inactive calls. The call rests on the fitted dose curve; in most records, active means well fitted inhibition curve with a large enough effect; inconclusive means small, poorly fitted or top-dose-only effect; inactive means no such curve, though single readings can be large or run the other way. Where a SMILES comes first, the peptide text is derived from it. The star is where a group is joined. PhAc = O=C(Cc1ccccc1)*

biological target: Cytochrome P450 3A7 (Homo sapiens) (UniProt P24462); assay: Cytochrome P450 family 3 subfamily A member 7 (CYP3A7) small molecule antagonists: luciferase biochemical qHTS assay (AID 1963596); conditions: P450-Glo CYP3A7 enzyme luminescence, 1 h; series mostly up to 57.4 µM; activity change, negative = inhibition: at the top concentration; further: nearly all actives have a fitted effect of over 40% in size
Sequence (P24462 whole entry, looked up): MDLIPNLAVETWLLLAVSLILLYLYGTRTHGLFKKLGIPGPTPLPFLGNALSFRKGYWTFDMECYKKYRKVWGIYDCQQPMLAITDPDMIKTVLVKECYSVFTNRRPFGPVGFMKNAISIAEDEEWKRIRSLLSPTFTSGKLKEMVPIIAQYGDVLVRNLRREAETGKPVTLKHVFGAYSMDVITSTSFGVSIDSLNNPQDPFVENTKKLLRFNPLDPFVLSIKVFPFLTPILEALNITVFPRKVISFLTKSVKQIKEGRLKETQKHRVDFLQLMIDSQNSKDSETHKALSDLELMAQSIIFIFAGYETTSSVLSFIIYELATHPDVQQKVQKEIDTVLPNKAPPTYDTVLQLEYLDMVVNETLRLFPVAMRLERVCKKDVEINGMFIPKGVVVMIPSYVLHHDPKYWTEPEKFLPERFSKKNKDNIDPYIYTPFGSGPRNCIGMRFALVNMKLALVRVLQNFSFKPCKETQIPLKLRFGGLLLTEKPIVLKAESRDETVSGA
How it was run: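 Luminescence from luciferin released by CYP3A7 from a proluciferin substrate, read 20 min after detection reagent. Compound and enzyme-substrate mix sat 10 min before NADPH regeneration solution; reaction ran 1 h at room temperature.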
On the % scale 0 is the no-effect control and ±100 the full control effect.

Structure (SMILES) | activity change, negative = inhibition
CC(C)(F)C[C@@H](N[C@@H](c1ccc(-c2ccc(S(C)(=O)=O)cc2)cc1)C(F)(F)F)C(=O)NC1(C#N)CC1 | -25.9% (inactive)
CCc1ccc(CN(Cc2ccco2)C(=O)COc2ccccc2Cl)cc1 | 10.1% (inactive)
N[C@H](CO)C(=O)O | 0% (inactive)
CCOC(=O)CNC(=O)[C@@H]1CCCN1C(=O)Cc1ccccc1 (PhAc-Pro-Gly-OEt) | -27.5% (inactive)
Cc1nc(NC(=O)N2CCCC2C(N)=O)sc1-c1csc(C(C)(C)C)n1 (stereo not drawn) | -26.1% (inactive)
COc1ccc(CNC(=O)Nc2ccc3c(c2)N(C)C(=O)c2ccccc2S3)cc1OC | 0% (inactive)
O=c1[nH]ccc2cc(OC3CCNCC3)ccc12 | 0% (inactive)
O=C(OCCO)c1ccccc1O | -2.92% (inactive)
O=C1CCC(=O)N1CO | -1.52% (inactive)
CC(C)OC(=O)N1CCC(Oc2ncnc3c2cnn3-c2ccc(S(C)(=O)=O)cc2F)CC1 | -17.1% (inactive)
CCOc1cc(C(=O)Nc2ccc(-c3nc4ncccc4o3)cc2C)cc(OCC)c1OCC | -15.7% (inactive)
CCCN(CCc1cccs1)[C@H]1CCc2c(O)cccc2C1 | 0% (inactive)
c1ccc(N2CCN(CCc3nn[nH]n3)CC2)cc1 | 0.708% (inactive)
O=C1CSc2ccccc2N1Cc1cccc(C(F)(F)F)c1 | 0% (inactive)
COc1ccc(NC(=O)c2ccc(C(=N)N(C)C)cc2)c(C(=O)Nc2ccc(Cl)cn2)c1 | -23.6% (inactive)
CCC(COC)n1nnc2c(Nc3ccc(OC)cc3C)nc(C)cc21 (stereo not drawn) | 0% (inactive)
COc1ccc(CC(=O)Nc2c(C(=O)N3CCN(c4ccccc4F)CC3)oc3ccccc23)cc1OC | 0% (inactive)
Cc1ccc(S(=O)(=O)N[C@@H]2CCCC[C@H]2O)cc1 | -7.75% (inactive)
